A number with no mark means an inactive call. Active and inactive are the calls of the source.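 How the source made its calls: active means inhibition of at least 75% in the gel-based probe competition assay; inactive means inhibition below 75%.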
Target: Platelet-activating factor acetylhydrolase (Mus musculus) (UniProt Q60963)
Experiment: mouse pPAFAH inhibitors, late-stage follow-up, orthogonal assay, biochemical, gel-based competitive ABPP, fluorescence (AID 588474)
Details: recombinant mouse pPAFAH, FP-Rh fluorescence, at 5 µM, stronger effect = higher value

Sequence of Platelet-activating factor acetylhydrolase (Mus musculus) (Q60963 whole entry, looked up): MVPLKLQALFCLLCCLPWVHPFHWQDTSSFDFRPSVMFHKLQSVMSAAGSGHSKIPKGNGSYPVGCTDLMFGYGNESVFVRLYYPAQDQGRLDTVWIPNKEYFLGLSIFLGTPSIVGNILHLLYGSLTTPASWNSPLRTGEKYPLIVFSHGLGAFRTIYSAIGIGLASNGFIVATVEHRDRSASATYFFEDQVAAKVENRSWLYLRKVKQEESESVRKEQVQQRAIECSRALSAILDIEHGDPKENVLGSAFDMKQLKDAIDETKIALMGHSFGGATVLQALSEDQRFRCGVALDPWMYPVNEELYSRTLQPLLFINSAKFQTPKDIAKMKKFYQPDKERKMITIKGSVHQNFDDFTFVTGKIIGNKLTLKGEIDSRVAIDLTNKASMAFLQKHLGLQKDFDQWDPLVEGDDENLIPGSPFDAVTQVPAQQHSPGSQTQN

SMILES	inhibition
CN(C)C(=O)Oc1noc2cc(Cl)ccc12	99% (active)
Cc1cc(C(=O)CS(=O)(=O)c2ccccc2)cc(C)c1OC(=O)N(C)C	36%
CN1C[C@H](CNC(=O)OCc2ccccc2)C[C@@H]2c3cccc4c3c(cn4C)C[C@H]21	15%
O=C(Oc1ccc([N+](=O)[O-])cc1)N1CCC(N2CCCCC2)CC1	84% (active)
NCCc1ccc(S(=O)(=O)F)cc1	16%
N#Cc1ccccc1Cn1cc(C(=O)c2ccccc2F)c2ccccc21	8%
N#Cc1ccccc1Cn1cc(C(=O)c2cccs2)c2ccccc21	44%
O=C(c1ccco1)c1cn(Cc2ccccc2Cl)c2ccccc12	9%
O=C(c1cccs1)c1cn(Cc2ccccc2Cl)c2ccccc12	43%
